Results reported in publication PMC7862700, “An all-to-all approach to the identification of sequence-specific readers for epigenetic DNA modifications on cytosine”.

What was measured:
Assay in all cases: DAPPL (digital affinity profiling via proximity ligation, sequencing); 10 mM Tris-HCl pH 7.5, 50 mM NaCl, 1 mM DTT, 4% glycerol, room temperature, 30 min; GST-TFs on glutathione beads, 16-mer random dsDNA library, 0.1% formaldehyde crosslink after washing; high values mean tight binding
FEV = molecular target: T1, FEV (Homo sapiens, UniProt Q99581 1-238); conditions: protein: recombinant; tags: N-terminal GST; dsDNA, one strand shown
T1 sequence: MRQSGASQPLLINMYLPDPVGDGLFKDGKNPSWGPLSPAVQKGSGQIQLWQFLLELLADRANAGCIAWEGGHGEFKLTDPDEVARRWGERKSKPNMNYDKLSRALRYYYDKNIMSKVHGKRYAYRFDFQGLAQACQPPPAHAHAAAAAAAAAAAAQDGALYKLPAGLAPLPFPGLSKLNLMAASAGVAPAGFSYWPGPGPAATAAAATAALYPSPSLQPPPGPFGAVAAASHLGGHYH
Outline: (§1)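 The binding signal reported is, for every hexamer, its read frequency for a factor over its read frequency for the tag-only sample. Reads came from pools of yeast-expressed, GST-fused human transcription factors on glutathione beads, barcoded with DNA and mixed with that sample, which were incubated with 200 nmole of a random double-stranded 16-mer DNA library in Tris/NaCl/DTT/glycerol buffer at room temperature for 30 min. After washing, the pools were crosslinked with 0.1% formaldehyde, proximity-ligated with BsaI/T4 ligase for 1 h at 37 °C, PCR-amplified and sequenced on an Illumina NextSeq500.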

ETV5 = ETV5 (Homo sapiens, UniProt P41161 1-510); conditions: protein: recombinant; tags: N-terminal GST; dsDNA, one strand shown
Sequence of ETV5 (P41161 whole entry): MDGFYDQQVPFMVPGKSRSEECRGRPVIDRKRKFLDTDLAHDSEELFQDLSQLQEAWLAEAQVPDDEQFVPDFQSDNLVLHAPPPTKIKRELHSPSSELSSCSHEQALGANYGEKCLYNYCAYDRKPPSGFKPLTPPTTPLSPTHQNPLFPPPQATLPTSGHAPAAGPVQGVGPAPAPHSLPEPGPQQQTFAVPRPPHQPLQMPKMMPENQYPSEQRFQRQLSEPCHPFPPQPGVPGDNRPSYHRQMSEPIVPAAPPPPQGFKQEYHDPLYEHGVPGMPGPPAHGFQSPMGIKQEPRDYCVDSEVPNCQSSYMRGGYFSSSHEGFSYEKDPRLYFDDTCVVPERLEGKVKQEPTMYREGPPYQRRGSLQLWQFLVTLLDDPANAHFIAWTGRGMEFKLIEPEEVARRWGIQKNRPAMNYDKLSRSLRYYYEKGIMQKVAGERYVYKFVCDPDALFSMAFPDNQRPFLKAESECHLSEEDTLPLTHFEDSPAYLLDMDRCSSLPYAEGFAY
Outline: as §1

HSF1 = HSF1 (Homo sapiens, UniProt Q00613 1-529); conditions: protein: recombinant; tags: N-terminal GST; chain copies: 3; dsDNA, one strand shown
Sequence of HSF1 (Q00613 whole entry): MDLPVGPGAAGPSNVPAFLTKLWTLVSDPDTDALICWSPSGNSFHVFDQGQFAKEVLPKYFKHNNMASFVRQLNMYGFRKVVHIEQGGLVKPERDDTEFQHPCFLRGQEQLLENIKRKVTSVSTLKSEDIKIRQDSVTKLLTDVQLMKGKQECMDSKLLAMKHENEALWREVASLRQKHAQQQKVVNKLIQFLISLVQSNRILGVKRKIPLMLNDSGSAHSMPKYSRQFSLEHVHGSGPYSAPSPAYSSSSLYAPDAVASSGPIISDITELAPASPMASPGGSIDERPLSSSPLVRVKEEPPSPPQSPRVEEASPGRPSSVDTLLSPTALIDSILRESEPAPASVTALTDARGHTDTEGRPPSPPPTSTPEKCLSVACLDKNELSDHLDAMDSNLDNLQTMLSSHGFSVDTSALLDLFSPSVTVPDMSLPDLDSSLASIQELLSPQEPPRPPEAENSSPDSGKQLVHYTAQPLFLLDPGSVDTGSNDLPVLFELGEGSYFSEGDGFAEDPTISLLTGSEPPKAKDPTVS
Outline: as §1

SPIC = molecular target: T2, SPIC (Homo sapiens, UniProt Q8N5J4 1-248); conditions: protein: recombinant; tags: N-terminal GST; dsDNA, one strand shown
T2 sequence: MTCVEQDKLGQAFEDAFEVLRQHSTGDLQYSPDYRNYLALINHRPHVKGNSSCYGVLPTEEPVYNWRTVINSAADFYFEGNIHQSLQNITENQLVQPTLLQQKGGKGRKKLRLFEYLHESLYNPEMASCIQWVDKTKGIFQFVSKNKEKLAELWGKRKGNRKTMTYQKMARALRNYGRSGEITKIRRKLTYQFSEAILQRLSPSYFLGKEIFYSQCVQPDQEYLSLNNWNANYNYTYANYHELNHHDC
Outline: as §1

ELF4 = ELF4 (Homo sapiens, UniProt Q99607 1-663); conditions: protein: recombinant; tags: N-terminal GST; dsDNA, one strand shown
Sequence of ELF4 (Q99607 whole entry): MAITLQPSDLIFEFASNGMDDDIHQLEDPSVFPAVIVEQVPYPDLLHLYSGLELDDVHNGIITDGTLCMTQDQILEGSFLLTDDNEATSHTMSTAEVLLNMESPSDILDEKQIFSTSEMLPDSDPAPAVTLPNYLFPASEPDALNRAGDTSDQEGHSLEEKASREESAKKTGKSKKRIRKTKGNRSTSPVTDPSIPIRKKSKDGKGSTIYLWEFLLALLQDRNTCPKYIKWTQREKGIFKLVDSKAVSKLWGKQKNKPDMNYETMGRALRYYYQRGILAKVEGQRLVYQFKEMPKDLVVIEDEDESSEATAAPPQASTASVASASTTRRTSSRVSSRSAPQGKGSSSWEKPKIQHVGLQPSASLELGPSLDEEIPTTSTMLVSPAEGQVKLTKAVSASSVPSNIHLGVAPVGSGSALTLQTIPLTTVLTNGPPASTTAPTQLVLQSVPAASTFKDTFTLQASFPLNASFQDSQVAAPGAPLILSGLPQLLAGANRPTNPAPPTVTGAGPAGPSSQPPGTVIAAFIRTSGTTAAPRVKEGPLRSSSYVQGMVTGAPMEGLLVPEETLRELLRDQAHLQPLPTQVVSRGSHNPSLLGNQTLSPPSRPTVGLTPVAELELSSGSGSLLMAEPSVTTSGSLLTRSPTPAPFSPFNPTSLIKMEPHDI
Outline: as §1

ELK4 = molecular target: T3, ELK4 (Homo sapiens, UniProt P28324-2 1-405); conditions: protein: recombinant; tags: N-terminal GST; dsDNA, one strand shown
T3 sequence: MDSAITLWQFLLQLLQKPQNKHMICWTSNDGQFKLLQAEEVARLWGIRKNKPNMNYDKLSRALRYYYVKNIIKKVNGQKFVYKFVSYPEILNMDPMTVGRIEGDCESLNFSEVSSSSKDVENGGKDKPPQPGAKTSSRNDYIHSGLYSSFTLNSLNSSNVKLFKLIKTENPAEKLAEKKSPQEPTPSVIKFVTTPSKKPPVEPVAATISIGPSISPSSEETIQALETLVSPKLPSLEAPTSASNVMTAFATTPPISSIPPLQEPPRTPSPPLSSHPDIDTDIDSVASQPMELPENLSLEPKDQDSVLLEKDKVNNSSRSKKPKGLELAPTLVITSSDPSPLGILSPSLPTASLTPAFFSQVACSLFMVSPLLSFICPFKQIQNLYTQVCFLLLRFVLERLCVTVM
Outline: as §1

ETV2 = molecular target: T4, ETV2 (Homo sapiens, UniProt O00321 1-342); conditions: protein: recombinant; tags: N-terminal GST; dsDNA, one strand shown
T4 sequence: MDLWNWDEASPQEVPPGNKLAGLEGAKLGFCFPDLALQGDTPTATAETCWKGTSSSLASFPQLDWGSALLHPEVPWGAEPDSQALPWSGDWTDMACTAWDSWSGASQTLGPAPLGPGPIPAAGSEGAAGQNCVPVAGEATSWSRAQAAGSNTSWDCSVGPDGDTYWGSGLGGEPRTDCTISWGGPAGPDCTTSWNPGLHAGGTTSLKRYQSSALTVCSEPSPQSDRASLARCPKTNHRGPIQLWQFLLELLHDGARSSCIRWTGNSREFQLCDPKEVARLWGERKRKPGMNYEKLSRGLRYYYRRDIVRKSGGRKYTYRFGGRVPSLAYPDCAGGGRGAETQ
Outline: as §1

ELF3 = molecular target: T5, ELF3 (Homo sapiens, UniProt P78545 1-371); conditions: protein: recombinant; tags: N-terminal GST; dsDNA, one strand shown
T5 sequence: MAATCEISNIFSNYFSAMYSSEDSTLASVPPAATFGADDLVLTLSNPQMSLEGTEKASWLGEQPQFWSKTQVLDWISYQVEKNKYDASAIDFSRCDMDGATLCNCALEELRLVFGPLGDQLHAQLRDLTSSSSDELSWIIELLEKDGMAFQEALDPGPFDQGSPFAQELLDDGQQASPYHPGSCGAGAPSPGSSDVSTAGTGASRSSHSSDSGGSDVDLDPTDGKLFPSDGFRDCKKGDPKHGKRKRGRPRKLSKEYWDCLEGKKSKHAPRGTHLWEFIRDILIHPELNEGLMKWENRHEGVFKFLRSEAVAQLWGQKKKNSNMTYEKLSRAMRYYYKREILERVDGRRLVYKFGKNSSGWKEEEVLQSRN
Outline: as §1

ETV1 = ETV1 (Homo sapiens, UniProt P50549 1-477); conditions: protein: recombinant; tags: N-terminal GST; dsDNA, one strand shown
Sequence of ETV1 (P50549 whole entry): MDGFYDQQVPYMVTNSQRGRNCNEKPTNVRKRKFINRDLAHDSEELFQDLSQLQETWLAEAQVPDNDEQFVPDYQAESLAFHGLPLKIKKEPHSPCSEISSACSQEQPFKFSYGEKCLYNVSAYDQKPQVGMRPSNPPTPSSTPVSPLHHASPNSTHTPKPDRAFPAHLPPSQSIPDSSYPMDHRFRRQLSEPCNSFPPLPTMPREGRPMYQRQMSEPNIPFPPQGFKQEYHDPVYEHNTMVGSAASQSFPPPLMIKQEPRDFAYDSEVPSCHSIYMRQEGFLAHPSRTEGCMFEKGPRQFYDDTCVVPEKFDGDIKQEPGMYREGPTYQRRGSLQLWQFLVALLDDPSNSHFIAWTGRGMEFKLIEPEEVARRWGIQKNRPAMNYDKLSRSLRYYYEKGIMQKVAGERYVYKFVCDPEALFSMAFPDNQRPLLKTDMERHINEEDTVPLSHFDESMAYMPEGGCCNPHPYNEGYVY
Outline: as §1

ERF = molecular target: T6, ERF (Homo sapiens, UniProt P50548 1-548); conditions: protein: recombinant; tags: N-terminal GST; dsDNA, one strand shown
T6 sequence: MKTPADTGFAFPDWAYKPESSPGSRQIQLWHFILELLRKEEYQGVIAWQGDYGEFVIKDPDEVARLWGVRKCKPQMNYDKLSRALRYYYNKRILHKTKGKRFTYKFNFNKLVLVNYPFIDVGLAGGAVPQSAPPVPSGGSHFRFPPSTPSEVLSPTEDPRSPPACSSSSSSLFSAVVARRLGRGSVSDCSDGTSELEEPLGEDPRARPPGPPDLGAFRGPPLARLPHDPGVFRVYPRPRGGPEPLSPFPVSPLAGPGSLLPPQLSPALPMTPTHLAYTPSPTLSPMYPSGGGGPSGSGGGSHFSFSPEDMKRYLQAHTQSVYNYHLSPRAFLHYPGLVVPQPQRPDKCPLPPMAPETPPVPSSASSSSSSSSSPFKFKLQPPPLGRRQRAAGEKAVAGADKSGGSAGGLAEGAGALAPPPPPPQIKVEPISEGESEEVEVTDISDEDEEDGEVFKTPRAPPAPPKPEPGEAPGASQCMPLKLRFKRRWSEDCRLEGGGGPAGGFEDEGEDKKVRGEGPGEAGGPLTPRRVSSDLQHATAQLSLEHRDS
Outline: as §1

ETV3L = molecular target: T7, ETV3L (Homo sapiens, UniProt Q6ZN32 1-361); conditions: protein: recombinant; tags: N-terminal GST; dsDNA, one strand shown
T7 sequence: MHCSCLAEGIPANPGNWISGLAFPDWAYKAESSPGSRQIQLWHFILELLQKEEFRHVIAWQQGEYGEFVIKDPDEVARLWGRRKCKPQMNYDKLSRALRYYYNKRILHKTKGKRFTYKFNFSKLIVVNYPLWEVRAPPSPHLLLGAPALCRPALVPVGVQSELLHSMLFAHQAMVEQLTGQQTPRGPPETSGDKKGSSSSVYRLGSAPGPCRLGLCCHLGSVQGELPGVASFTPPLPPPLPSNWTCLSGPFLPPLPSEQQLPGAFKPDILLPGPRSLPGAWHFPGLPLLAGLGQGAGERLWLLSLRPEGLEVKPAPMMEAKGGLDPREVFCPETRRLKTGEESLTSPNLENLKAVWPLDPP
Outline: as §1

ETS2 = molecular target: T8, ETS2 (Homo sapiens, UniProt P15036 1-469); conditions: protein: recombinant; tags: N-terminal GST; dsDNA, one strand shown
T8 sequence: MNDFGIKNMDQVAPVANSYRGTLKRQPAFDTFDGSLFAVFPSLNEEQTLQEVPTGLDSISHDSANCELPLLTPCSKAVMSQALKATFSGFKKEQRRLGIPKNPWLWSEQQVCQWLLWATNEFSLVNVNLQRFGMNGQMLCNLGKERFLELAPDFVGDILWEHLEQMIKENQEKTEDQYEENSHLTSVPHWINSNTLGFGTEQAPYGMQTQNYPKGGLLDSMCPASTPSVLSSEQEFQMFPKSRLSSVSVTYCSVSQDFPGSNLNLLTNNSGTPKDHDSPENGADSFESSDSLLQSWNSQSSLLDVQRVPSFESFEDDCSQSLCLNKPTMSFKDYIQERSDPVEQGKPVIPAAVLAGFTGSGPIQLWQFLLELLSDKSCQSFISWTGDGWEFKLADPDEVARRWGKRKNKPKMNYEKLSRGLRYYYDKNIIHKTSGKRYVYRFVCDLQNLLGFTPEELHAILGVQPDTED
Outline: as §1

SPDEF = molecular target: T9, SPDEF (Homo sapiens, UniProt O95238 1-335); conditions: protein: recombinant; tags: N-terminal GST; dsDNA, one strand shown
T9 sequence: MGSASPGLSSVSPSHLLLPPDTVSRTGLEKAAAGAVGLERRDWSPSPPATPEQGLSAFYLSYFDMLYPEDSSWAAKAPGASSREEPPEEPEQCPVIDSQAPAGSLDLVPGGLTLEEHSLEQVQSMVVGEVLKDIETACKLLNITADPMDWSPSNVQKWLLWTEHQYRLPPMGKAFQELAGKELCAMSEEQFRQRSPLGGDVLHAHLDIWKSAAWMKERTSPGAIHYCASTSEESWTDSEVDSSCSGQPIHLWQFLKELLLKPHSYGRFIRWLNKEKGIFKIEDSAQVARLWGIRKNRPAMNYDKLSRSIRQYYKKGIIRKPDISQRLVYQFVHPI
Outline: as §1

ETV7 = molecular target: T10, ETV7 (Homo sapiens, UniProt Q9Y603 1-341); conditions: protein: recombinant; tags: N-terminal GST; dsDNA, one strand shown
T10 sequence: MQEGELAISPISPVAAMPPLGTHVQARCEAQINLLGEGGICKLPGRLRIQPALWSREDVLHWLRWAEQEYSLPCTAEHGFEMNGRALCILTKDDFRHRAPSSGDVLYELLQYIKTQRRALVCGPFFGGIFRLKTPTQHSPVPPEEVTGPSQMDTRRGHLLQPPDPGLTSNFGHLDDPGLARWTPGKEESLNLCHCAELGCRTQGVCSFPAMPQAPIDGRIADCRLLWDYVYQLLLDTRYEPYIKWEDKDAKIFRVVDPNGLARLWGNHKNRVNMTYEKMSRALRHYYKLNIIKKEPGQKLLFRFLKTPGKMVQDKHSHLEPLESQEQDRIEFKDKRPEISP
Outline: as §1

ELF5 = molecular target: T11, ELF5 (Homo sapiens, UniProt Q9UKW6-2 1-255); conditions: protein: recombinant; tags: N-terminal GST; dsDNA, one strand shown
T11 sequence: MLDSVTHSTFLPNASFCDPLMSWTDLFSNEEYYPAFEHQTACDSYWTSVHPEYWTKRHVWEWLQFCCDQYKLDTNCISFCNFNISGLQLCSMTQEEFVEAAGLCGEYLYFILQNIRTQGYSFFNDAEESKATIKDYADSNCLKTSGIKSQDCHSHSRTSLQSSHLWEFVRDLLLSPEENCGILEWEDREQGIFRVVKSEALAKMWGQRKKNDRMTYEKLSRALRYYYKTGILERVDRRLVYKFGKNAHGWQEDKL
Outline: as §1

ETV3 = molecular target: T12, ETV3 (Homo sapiens, UniProt P41162-2 1-143); conditions: protein: recombinant; tags: N-terminal GST; dsDNA, one strand shown
T12 sequence: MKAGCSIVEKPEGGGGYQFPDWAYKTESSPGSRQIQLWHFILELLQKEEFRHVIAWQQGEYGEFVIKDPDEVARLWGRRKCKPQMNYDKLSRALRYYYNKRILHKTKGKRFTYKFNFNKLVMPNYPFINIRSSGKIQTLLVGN
Outline: as §1

ETV6 = ETV6 (Homo sapiens, UniProt P41212 1-452); conditions: protein: recombinant; tags: N-terminal GST; dsDNA, one strand shown
Sequence of ETV6 (P41212 whole entry): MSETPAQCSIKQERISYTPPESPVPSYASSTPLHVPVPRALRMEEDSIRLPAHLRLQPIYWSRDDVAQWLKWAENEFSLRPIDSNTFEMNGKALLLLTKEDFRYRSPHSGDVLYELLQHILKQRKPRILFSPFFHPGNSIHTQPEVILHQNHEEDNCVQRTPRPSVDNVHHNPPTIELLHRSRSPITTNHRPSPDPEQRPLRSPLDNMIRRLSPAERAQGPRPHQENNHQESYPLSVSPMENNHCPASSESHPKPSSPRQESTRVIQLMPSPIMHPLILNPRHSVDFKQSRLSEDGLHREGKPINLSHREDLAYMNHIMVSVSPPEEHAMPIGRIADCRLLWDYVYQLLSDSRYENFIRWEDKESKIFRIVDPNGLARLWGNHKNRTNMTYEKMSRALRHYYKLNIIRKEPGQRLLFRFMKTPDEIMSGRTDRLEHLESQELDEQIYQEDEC
Outline: as §1

Sequence | binding signal (FEV) | binding signal (ETV5) | binding signal (HSF1) | binding signal (SPIC) | binding signal (ELF4) | binding signal (ELK4) | binding signal (ETV2) | binding signal (ELF3) | binding signal (ETV1) | binding signal (ERF) | binding signal (ETV3L) | binding signal (ETS2) | binding signal (SPDEF) | binding signal (ETV7) | binding signal (ELF5) | binding signal (ETV3) | binding signal (ETV6)
ACGAAC | 1.15 fold enrichment (6-mer frequency, TF over GST control) | 1.22 fold enrichment (6-mer frequency, TF over GST control) | 1.19 fold enrichment (6-mer frequency, TF over GST control) | 1.07 fold enrichment (6-mer frequency, TF over GST control) | 1.22 fold enrichment (6-mer frequency, TF over GST control) | 1.18 fold enrichment (6-mer frequency, TF over GST control) | 1.18 fold enrichment (6-mer frequency, TF over GST control) | 1.22 fold enrichment (6-mer frequency, TF over GST control) | 1.09 fold enrichment (6-mer frequency, TF over GST control) | 1.05 fold enrichment (6-mer frequency, TF over GST control) | 1.07 fold enrichment (6-mer frequency, TF over GST control) | 1.22 fold enrichment (6-mer frequency, TF over GST control) | 1.13 fold enrichment (6-mer frequency, TF over GST control) | 1.21 fold enrichment (6-mer frequency, TF over GST control) | 1.09 fold enrichment (6-mer frequency, TF over GST control) | 1.04 fold enrichment (6-mer frequency, TF over GST control) | 1.1 fold enrichment (6-mer frequency, TF over GST control)
GAAGTA | 2.05 fold enrichment (6-mer frequency, TF over GST control) | 2.16 fold enrichment (6-mer frequency, TF over GST control) | 1.02 fold enrichment (6-mer frequency, TF over GST control) | 2.19 fold enrichment (6-mer frequency, TF over GST control) | 1.74 fold enrichment (6-mer frequency, TF over GST control) | 1.71 fold enrichment (6-mer frequency, TF over GST control) | 1.89 fold enrichment (6-mer frequency, TF over GST control) | 2.08 fold enrichment (6-mer frequency, TF over GST control) | 2.11 fold enrichment (6-mer frequency, TF over GST control) | 1.79 fold enrichment (6-mer frequency, TF over GST control) | 1.79 fold enrichment (6-mer frequency, TF over GST control) | 2.08 fold enrichment (6-mer frequency, TF over GST control) | 2.1 fold enrichment (6-mer frequency, TF over GST control) | 2.08 fold enrichment (6-mer frequency, TF over GST control) | 2.34 fold enrichment (6-mer frequency, TF over GST control) | 2.11 fold enrichment (6-mer frequency, TF over GST control) | 2.52 fold enrichment (6-mer frequency, TF over GST control)
